Experimental data from ChEMBL document CHEMBL2218924, “A broad activity screen in support of a chemogenomic map for kinase signalling research and drug discovery” (Biochem J, 2013).

Experiments:
[1] = biological target: T1, Ephrin type-A receptor 3 (Homo sapiens) (UniProt P29320); details: at 10 µM
T1 sequence (whole entry): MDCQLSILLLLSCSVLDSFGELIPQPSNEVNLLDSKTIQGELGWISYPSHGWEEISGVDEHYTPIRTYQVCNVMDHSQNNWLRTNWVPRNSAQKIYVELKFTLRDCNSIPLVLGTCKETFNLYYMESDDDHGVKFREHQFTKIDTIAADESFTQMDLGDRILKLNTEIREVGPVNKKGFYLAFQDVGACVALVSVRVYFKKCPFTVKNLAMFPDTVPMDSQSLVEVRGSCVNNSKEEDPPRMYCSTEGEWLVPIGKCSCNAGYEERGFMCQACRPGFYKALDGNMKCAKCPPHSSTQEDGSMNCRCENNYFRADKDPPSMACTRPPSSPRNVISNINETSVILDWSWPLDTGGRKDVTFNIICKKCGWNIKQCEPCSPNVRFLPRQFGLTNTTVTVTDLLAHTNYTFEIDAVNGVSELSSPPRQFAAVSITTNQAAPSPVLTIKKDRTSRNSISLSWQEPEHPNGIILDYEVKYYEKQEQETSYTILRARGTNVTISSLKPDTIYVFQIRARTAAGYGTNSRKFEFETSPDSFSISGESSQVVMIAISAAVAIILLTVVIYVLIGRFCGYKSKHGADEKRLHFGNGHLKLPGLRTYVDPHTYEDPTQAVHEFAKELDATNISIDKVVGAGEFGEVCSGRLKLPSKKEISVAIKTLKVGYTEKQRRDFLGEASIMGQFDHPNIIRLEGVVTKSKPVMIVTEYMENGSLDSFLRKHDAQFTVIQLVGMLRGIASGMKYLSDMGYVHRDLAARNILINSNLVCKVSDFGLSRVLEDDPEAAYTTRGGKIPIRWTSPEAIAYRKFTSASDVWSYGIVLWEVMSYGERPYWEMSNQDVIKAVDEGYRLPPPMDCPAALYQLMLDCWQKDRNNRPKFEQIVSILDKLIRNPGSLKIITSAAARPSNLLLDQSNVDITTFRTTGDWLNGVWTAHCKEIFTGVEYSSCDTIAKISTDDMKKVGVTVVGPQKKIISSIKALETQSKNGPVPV

[2] = biological target: Ephrin type-A receptor 4 (Homo sapiens) (UniProt P54764); details: at 1 µM
Sequence of Ephrin type-A receptor 4 (Homo sapiens) (P54764 whole entry): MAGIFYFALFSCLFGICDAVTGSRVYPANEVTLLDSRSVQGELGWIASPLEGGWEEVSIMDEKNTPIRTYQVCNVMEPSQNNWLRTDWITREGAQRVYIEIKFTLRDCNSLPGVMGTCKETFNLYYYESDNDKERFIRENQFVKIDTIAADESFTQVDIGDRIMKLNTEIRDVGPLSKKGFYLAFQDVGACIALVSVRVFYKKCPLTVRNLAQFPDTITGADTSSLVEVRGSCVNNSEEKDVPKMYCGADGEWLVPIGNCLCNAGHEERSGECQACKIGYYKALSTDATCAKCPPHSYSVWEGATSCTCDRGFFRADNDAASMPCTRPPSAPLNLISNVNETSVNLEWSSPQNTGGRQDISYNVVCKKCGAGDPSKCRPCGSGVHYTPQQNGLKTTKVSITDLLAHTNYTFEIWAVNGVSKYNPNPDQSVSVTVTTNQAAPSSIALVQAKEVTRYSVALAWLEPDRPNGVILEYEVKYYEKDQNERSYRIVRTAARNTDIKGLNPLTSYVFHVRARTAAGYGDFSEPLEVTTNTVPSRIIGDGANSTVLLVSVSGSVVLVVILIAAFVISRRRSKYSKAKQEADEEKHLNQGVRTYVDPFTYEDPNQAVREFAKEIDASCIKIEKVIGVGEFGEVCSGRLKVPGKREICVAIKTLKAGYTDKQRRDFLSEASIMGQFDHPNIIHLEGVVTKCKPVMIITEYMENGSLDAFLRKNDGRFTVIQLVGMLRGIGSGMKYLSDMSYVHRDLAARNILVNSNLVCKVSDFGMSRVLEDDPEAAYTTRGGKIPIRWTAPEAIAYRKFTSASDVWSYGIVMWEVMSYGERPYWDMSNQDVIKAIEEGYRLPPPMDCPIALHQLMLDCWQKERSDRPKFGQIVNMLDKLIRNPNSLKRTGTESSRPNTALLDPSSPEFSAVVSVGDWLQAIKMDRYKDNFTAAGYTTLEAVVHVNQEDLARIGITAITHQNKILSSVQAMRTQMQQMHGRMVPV

[3] = biological target: Ephrin type-A receptor 4 (Homo sapiens) (UniProt P54764); details: at 10 µM
[4] = biological target: Ephrin type-A receptor 5 (Homo sapiens) (UniProt P54756); details: at 1 µM
Sequence of Ephrin type-A receptor 5 (Homo sapiens) (P54756 whole entry): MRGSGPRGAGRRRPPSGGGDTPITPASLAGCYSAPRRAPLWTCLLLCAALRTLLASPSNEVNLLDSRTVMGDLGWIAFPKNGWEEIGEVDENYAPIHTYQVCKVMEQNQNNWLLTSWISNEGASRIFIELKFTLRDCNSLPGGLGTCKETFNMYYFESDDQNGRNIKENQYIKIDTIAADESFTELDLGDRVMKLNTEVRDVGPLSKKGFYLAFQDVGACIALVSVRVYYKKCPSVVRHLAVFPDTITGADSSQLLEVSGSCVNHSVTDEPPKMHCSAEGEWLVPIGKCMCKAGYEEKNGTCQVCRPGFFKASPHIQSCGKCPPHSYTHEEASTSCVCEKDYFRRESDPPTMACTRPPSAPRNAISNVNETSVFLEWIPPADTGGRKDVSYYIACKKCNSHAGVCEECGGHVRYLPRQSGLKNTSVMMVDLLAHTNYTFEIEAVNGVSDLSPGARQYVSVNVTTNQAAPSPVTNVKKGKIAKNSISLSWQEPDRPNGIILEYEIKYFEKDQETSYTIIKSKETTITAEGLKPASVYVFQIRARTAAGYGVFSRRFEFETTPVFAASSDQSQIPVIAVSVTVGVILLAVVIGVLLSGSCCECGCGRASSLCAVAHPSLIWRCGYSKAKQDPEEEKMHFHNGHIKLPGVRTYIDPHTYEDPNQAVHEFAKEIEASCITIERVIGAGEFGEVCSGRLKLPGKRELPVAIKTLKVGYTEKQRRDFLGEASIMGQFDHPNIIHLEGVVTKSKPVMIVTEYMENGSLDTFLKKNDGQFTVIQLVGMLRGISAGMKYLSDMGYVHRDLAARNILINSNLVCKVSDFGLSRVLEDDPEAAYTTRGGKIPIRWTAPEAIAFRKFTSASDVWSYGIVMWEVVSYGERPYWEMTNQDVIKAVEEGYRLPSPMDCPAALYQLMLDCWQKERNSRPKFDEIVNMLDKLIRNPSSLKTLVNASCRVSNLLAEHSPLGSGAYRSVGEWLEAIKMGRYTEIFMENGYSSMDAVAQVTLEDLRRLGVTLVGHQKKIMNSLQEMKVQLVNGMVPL

[5] = biological target: Ephrin type-A receptor 5 (Homo sapiens) (UniProt P54756); details: at 10 µM
[6] = biological target: Ephrin type-A receptor 7 (Homo sapiens) (UniProt Q15375); details: at 1 µM
Sequence of Ephrin type-A receptor 7 (Homo sapiens) (Q15375 28-998 limits assumed): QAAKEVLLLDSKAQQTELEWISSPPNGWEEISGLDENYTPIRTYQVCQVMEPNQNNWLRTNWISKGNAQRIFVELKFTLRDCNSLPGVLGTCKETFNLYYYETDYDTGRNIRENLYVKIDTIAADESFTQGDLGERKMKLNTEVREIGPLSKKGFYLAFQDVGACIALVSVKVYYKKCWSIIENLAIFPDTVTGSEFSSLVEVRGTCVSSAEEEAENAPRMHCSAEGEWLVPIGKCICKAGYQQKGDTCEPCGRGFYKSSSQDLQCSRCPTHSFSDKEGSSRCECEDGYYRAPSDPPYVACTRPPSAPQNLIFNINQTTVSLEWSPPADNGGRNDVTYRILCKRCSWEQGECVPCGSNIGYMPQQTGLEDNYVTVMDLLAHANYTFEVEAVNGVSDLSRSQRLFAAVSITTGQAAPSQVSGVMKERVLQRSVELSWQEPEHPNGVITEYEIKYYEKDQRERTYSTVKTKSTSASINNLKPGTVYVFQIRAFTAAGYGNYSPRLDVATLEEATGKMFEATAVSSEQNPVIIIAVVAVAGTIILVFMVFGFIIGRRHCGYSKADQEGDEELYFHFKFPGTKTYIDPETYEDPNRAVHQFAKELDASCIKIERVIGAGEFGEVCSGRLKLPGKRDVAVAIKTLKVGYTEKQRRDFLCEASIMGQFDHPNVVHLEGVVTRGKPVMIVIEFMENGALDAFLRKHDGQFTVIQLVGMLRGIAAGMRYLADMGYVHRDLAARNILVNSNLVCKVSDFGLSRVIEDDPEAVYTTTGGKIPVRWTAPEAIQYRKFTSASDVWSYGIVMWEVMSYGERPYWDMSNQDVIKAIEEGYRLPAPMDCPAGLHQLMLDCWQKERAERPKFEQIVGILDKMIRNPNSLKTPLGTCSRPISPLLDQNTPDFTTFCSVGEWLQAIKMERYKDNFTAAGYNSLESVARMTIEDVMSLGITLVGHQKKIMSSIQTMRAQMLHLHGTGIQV

[7] = biological target: Ephrin type-A receptor 7 (Homo sapiens) (UniProt Q15375); details: at 10 µM
[8] = biological target: T2, Ephrin type-A receptor 8 (Homo sapiens) (UniProt P29322); details: at 1 µM
T2 sequence (whole entry): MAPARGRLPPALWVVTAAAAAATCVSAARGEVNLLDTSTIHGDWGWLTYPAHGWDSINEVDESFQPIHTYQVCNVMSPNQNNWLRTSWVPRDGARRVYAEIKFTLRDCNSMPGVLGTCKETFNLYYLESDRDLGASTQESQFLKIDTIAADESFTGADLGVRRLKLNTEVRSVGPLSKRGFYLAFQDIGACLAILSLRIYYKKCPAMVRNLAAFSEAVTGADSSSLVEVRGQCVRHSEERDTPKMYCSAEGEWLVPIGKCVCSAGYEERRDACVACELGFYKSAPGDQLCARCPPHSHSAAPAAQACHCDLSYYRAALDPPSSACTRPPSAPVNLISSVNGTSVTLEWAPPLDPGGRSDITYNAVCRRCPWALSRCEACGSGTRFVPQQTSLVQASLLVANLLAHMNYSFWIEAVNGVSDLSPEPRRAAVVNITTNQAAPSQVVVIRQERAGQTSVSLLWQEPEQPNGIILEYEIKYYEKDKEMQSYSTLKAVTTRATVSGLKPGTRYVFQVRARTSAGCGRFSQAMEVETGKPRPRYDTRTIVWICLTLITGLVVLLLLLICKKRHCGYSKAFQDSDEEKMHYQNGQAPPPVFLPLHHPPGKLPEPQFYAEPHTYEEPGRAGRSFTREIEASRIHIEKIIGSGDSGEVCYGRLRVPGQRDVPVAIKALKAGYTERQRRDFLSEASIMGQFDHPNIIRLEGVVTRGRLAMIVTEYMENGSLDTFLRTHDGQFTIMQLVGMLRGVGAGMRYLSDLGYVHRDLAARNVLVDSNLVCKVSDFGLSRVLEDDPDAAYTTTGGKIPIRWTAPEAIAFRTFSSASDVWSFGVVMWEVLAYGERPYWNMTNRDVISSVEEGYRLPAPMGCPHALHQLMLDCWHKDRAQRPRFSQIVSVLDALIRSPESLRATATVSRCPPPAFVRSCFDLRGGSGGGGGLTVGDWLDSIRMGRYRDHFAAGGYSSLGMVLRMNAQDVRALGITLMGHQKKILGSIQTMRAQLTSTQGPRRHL

[9] = biological target: T2, Ephrin type-A receptor 8 (Homo sapiens); details: at 10 µM
[10] = biological target: T3, Ephrin type-B receptor 1 (Homo sapiens) (UniProt P54762); details: at 1 µM
T3 sequence (whole entry): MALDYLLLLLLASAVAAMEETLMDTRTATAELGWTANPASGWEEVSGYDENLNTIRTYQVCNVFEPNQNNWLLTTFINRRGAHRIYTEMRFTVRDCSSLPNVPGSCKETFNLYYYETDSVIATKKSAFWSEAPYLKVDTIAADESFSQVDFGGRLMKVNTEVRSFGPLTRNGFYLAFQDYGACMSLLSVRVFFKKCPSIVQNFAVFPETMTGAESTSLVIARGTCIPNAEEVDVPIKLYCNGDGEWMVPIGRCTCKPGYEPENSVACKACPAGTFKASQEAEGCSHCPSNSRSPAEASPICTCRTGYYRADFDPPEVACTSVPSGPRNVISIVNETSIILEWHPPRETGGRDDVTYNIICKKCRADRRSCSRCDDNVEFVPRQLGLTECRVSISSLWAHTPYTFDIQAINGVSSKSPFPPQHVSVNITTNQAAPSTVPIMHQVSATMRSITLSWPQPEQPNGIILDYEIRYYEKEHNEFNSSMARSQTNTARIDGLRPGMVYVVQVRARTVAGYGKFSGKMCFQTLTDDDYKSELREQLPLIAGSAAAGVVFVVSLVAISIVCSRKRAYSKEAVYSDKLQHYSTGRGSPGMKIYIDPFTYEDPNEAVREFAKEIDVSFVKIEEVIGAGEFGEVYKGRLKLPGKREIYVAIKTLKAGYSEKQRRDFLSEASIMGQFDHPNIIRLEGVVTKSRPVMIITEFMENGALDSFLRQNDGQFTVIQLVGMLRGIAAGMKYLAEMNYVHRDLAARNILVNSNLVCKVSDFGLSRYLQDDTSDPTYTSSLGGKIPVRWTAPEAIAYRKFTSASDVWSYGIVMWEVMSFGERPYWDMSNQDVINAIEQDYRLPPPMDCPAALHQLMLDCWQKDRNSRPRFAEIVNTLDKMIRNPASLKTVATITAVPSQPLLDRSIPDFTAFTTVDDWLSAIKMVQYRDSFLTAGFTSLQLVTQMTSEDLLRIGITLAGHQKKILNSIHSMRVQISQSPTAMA

Which results are given for `N#C/C(=C(\N)Sc1ccc(N)cc1)c1ccccc1C(F)(F)F`?
residual activity [1]: 99%; residual activity [2]: 116%; residual activity [3]: 112%; residual activity [4]: 98%; residual activity [5]: 95%; residual activity [6]: 99%; residual activity [7]: 89%; residual activity [8]: 85%; residual activity [9]: 87%; residual activity [10]: 110%
